# Assay results published in the OligoGym collection.
# Biological target: UNC5A
# Test: pooled miR-30 sensor sort-seq; sequence = guide strand
# Details: shRNA
# Also: reference of the scale not given here.
row,Sequence,sensor-assay potency score (higher = more potent)
1,TAGACGATGACAGCAGCGGAGG,-1.55
2,TCTCATAGATCTTCCCTCGGGG,-0.279
3,TTGATGCTGAAGCTCTGCCCGT,-1.2
4,TAGATCTCATAGATCTTCCCTC,-0.268
5,TTAAGGGACAGCTTCGGCCGGG,-0.139
6,TAGGCCTTCTGACTCTTGGTGG,-0.43
7,TTGAAGTTGATGCTGAAGCTCT,-0.155
8,TTGCACTTGAAGAAGATCTGCG,0.732
9,TTGAGGATCATGGCTGTGGGGC,-1.23
10,TTGGTGAGCTGGAACTTGGGGC,-0.337
11,TTACTCTTCCACAGGGAGCTGG,-0.541
12,TTGAAGAAGATCTGCGTGGCGG,-0.341
